T cruzi growth-1 – blocks T. cruzi growth in NIH3T3 culture | 77,000 compounds, 5.9% hits | T. cruzi beta-gal in NIH3T3, GalScreen luminescence, 90 h | inhibition, % at 8.34 µM;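 active = mean inhibition above about 93%, with at least 55% of replicates each passing it, limit read from the data, passing the limit was not always enough; inconclusive = only one of those two conditions holds; inactive = neither condition holds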
C diff growth – inhibitors of Clostridium difficile growth; growth activity, negative = inhibition, % at 16 µg/mL (by protocol); 86,000 compounds, 0.25% hits; Clostridium difficile clinical isolate growth, OD600, 24 h; stronger effect = lower value; AID 1259249;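 active = mean growth activity at or below -80% and every replicate also at or below -80%; inconclusive = mean at or below -80% but some replicate above -80%; inactive = mean growth activity above -80%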;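 also: 0% = DMSO wells and -100% = levofloxacin 16 µg/mL wells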
Pf Dd2 growth – inhibitors of Plasmodium falciparum Dd2 growth; 94,000 compounds, 2.3% hits; activity change, % at 10 µM; P. falciparum Dd2 growth, SYBR Green, 72 h; stronger effect = lower value; AID 1159554; in the data active = activity change below about -80%; inconclusive = no clear call, values can overlap the other calls
T cruzi growth-2 – inhibitors of T. cruzi proliferation; shares compounds with T cruzi growth-1; T. cruzi beta-gal in NIH3T3, GalScreen luminescence, 90 h; inhibition, % at 8.35 µM; 5,600 compounds, 72% hits; AID 651739;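 active = mean replicate inhibition above about 95% and at least 55% of replicates individually reaching it, limit read from the data; inconclusive = only one of the two criteria is met; inactive = neither criterion is met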
T cruzi growth-3 – Trypanosoma cruzi proliferation inhibition; shares compounds with T cruzi growth-1; T. cruzi beta-gal in NIH3T3, GalScreen luminescence, 90 h; inhibition, % at 2.09 µM; 5,600 compounds, 21% hits; AID 651740;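 active = mean inhibition above about 95%, with at least 55% of replicates also reaching it, limit read from the data; inconclusive = meets just one of the two conditions; inactive = meets neither condition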;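 also: plate controls were neutral control median for no effect and positive control median for full effect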
3T3 cytotox – cytotoxicity in mouse NIH/3T3 fibroblasts; NIH/3T3 viability, CellTiter-Glo ATP luminescence, 90 h; AID 651742; shares compounds with T cruzi growth-1; cytotoxicity (signal decrease), % at 8.35 µM; 5,600 compounds, 14% hits;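 active = mean signal decrease across replicates above about 35% based on untreated-well scatter, with enough replicates individually passing, limit read from the data; inconclusive = no rule stated though some were filed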;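 also: 0% = median of neutral control wells and 100% = median of positive control wells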
3T3 cytotox 2 – kills mouse NIH/3T3 fibroblasts; shares compounds with T cruzi growth-1; NIH/3T3 viability, CellTiter-Glo ATP luminescence, 90 h; inhibition, % at 24.9 µM; 5,600 compounds, 56% hits;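 active = mean loss of cell viability signal at or above a set limit, and enough replicates individually reaching it; inconclusive = meets only the mean limit or only the replicate share; inactive = meets neither condition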;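 also: 0% = median of neutral control wells and 100% = median of positive control wells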
Active calls of the source: *; ? = inconclusive; · = not tested or not shown. Only some compounds are listed: those with a hit (about 6.7% of all), similar ones and a draw of the others.

SMILES | T cruzi growth-1 | C diff growth | Pf Dd2 growth | T cruzi growth-2 | T cruzi growth-3 | 3T3 cytotox | 3T3 cytotox 2
COc1ccc(NC(=O)Nc2cccc3c2O[C@@H](CN(C)CC2CC2)[C@H](C)CN([C@H](C)CO)C3=O)cc1 | 28.9 | -1.7 | -10.6 | · | · | · | ·
C[C@H](CO)N1C[C@H](C)[C@H](CN(C)Cc2ccc(Oc3ccccc3)cc2)Oc2ccc(NC(=O)Cc3cn(C)c4ccccc34)cc2C1=O | ? | 15.5 | -55.7 | 103.8* | 58.9 | 24.5 | 43.3*
C/C=C/c1ccc([C@@H]2[C@H](CO)N(C(=O)C3CC3)[C@H]2CN(CC)C(C)=O)cc1 | 100.0* | 27.4 | 2.2 | 59.2 | 1.4 | -12.1 | -5.9
CCCNC(=O)[C@@H]1[C@@H](CO)[C@@H]2Cn3c(ccc(-c4ccc(F)cc4)c3=O)[C@@H]2N1C | 36.7 | 1.4 | 11.8 | · | · | · | ·
Cc1cccc(-c2ccc([C@@H]3[C@@H](CO)N4CCCCN(C(=O)c5ccncc5)C[C@@H]34)cc2)c1 | 57.9 | -5.0 | 12.6 | · | · | · | ·
COCC(=O)N1CCC2(CC1)CN(Cc1ccccc1Cl)[C@@H](CO)c1[nH]c3cc(OC)ccc3c12 | · | 2.7 | ? | · | · | · | ·
COc1ccc(NC(=O)N(C)C[C@H]2Oc3c(NC(=O)CCCCCC(=O)Nc4ccccc4N)cccc3C(=O)N([C@@H](C)CO)C[C@@H]2C)cc1 | · | 8.2 | -25.5 | · | · | · | ·
C[C@H](CO)N1C[C@H](C)[C@H](CN(C)CC2CCCCC2)OCCCC[C@H](C)Oc2ccc(NC(=O)NC3CCCCC3)cc2C1=O | 77.9 | · | -63.7 | · | · | · | ·
C[C@H](CO)N1C[C@H](C)[C@@H](CN(C)C(=O)c2ccccc2F)Oc2cc(C#CCN(C)C)ccc2S1(=O)=O | 81.0 | -3.3 | -33.9 | · | · | · | ·
Cc1ccccc1-c1ccc([C@@H]2[C@@H](CO)N3CCCCN(S(=O)(=O)c4ccc(F)cc4)C[C@H]23)cc1 | 78.2 | 16.3 | -13.0 | · | · | · | ·
O=C([C@@H]1[C@@H](CO)[C@@H]2Cn3c(ccc(-c4ccccc4)c3=O)[C@H]1N2Cc1cccnc1)N1CCOCC1 | 97.2* | -3.9 | · | -16.0 | -5.6 | 12.1 | -6.7
CCS(=O)(=O)Nc1ccc2c(c1)C(=O)N(C)C[C@@H](OC)[C@@H](C)CN(Cc1ccccn1)[C@H](C)CO2 | 22.9 | · | -1.0 | · | · | · | ·
Cc1noc(C)c1NC(=O)Nc1ccc2c(c1)C(=O)N([C@@H](C)CO)C[C@@H](C)[C@@H](CN(C)S(=O)(=O)c1c(C)noc1C)OCCCC[C@@H](C)O2 | 51.7 | -6.8 | -1.8 | · | · | · | ·
C[C@@H]1CCCCO[C@@H](CN(C)S(=O)(=O)c2ccc(Cl)cc2)[C@H](C)CN([C@H](C)CO)C(=O)c2cc(NS(=O)(=O)c3cccs3)ccc2O1 | ? | -6.9 | · | 105.3* | 85.9 | -11.0 | -9.7
C[C@H](CO)N1C[C@H](C)[C@@H](CN(C)Cc2ccc(Oc3ccccc3)cc2)Oc2ccc(NC(=O)Nc3ccc(F)cc3)cc2C1=O | 59.6 | 19.3 | -10.8 | · | · | · | ·
CC(=O)NC[C@@H]1[C@H](c2ccccc2)[C@H](CO)N1C(=O)Cc1cccnc1 | ? | -1.1 | -0.6 | -5.3 | -15.4 | 0.2 | -15.7
CC(C)NC(=O)Nc1cccc2c1O[C@@H](CN(C)S(=O)(=O)c1cccs1)[C@H](C)CN([C@H](C)CO)C2=O | 11.6 | · | 17.2 | · | · | · | ·
CO[C@@H]1CN(C)C(=O)c2cc(NC(C)=O)ccc2OC[C@@H](C)N(Cc2nccs2)C[C@@H]1C | -62.1 | -3.7 | 17.1 | · | · | · | ·
Cn1cnc(S(=O)(=O)N2CC[C@@H]3[C@H]2c2cc(-c4cccc(F)c4)ccc2N[C@@H]3CO)c1 | ? | -13.5 | 17.7 | 100.7* | 42.2 | 3.4 | 4.1
O=C(C[C@H]1C=C[C@H](NC(=O)Nc2ccc3c(c2)OCO3)[C@@H](CO)O1)NCc1ccc(Cl)cc1 | -8.8 | · | 9.9 | · | · | · | ·
C[C@@H]1CCCCO[C@@H](CN(C)CC2CCCCC2)[C@@H](C)CN([C@@H](C)CO)C(=O)c2cc(NS(=O)(=O)c3cn(C)cn3)ccc2O1 | 7.0 | 4.2 | -26.1 | · | · | · | ·
CC(C)(C)S(=O)N1Cc2cc(C(=O)Nc3ccc(-c4ccccc4)cc3)nc(-c3cccc(-c4cccc(F)c4)c3)c2[C@@H]1CCO (stereo partly drawn) | · | -17.1 | -63.6 | · | · | · | ·
C[C@H](CO)N1C[C@H](C)[C@H](CN(C)C(=O)C2CCCCC2)Oc2cc(-c3ccccc3)ccc2S1(=O)=O | 74.4 | 1.1 | -43.6 | · | · | · | ·
O=C(C[C@@H]1C[C@H]2c3cc(NS(=O)(=O)c4ccc(F)cc4)ccc3O[C@H]2[C@@H](CO)O1)N1CCc2ccccc2C1 | 117.4* | 6.1 | -27.4 | 87.9 | 24.3 | 10.8 | 1.1
CCCN(C)C[C@@H]1OCCCC[C@@H](C)Oc2ccc(NS(=O)(=O)c3ccc(F)cc3)cc2C(=O)N([C@@H](C)CO)C[C@@H]1C | 86.0 | 10.3 | -39.4 | · | · | · | ·
SMILES | T cruzi growth-1 | C diff growth | Pf Dd2 growth | T cruzi growth-2 | T cruzi growth-3 | 3T3 cytotox | 3T3 cytotox 2
N#C[C@@H]1N[C@H](CO)[C@H]1c1ccc(-c2ccccc2F)cc1 | 101.6* | -1.4 | 35.0 | 52.8 | 32.9 | -2.7 | 17.3
COc1cccc(S(=O)(=O)N2CC3(CCN(C)CC3)c3c([nH]c4cc(OC)ccc34)[C@H]2CO)c1 | · | -2.6 | -31.2 | · | · | · | ·
C[C@@H]1CN([C@@H](C)CO)C(=O)Cc2cc(NC(=O)C3CCCCC3)ccc2O[C@H]1CN(C)S(C)(=O)=O | 29.8 | -0.5 | 2.2 | · | · | · | ·
C[C@H](CO)N1C[C@H](C)[C@H](CN(C)C(=O)c2ccc3c(c2)OCO3)Oc2ncc(C#Cc3ccccc3F)cc2C1=O | 56.3 | 1.5 | -73.5 | · | · | · | ·
C[C@@H](NC(=O)C[C@H]1C=C[C@H](NC(=O)C2CCOCC2)[C@@H](CO)O1)c1ccccc1 | 24.2 | 3.4 | 10.3 | · | · | · | ·
COc1cccc(NC(=O)N(C)C[C@@H]2Oc3cc(-c4ccccc4OC)ccc3S(=O)(=O)N([C@H](C)CO)C[C@H]2C)c1 | · | -7.3 | -18.4 | · | · | · | ·
C[C@@H]1CCCCO[C@@H](CN(C)C(=O)Nc2ccc(C(F)(F)F)cc2)[C@H](C)CN([C@H](C)CO)C(=O)c2cc(NC(=O)Nc3ccc(F)cc3)ccc2O1 | 94.6 | 6.8 | -46.1 | · | · | · | ·
O=C(Nc1ccc(F)cc1)N1CCCCN2[C@@H](CO)[C@H](c3ccc(C#Cc4ccccn4)cc3)[C@@H]2C1 | 122.8* | 5.6 | -69.8 | 107.5* | 75.4 | -14.1 | 5.6
Cc1noc(C)c1NC(=O)N(C)C[C@H]1OCCCC[C@H](C)Oc2ccc(NS(=O)(=O)c3cccs3)cc2C(=O)N([C@H](C)CO)C[C@@H]1C | 17.4 | -1.6 | -5.0 | · | · | · | ·
CCCC(=O)N1CCC2(CC1)CN(Cc1ccc(Cl)cc1)[C@@H](CO)c1[nH]c3cc(OC)ccc3c12 | · | 12.9 | -84.4* | · | · | · | ·
CC(C)NC(=O)N(C)C[C@H]1Oc2cc(C#Cc3ccc(F)cc3)ccc2S(=O)(=O)N([C@@H](C)CO)C[C@H]1C | 107.3* | -3.8 | -2.3 | 105.3* | 21.0 | -16.5 | 19.2
CO[C@H]1CN(C)C(=O)c2cc(NC(C)=O)ccc2OC[C@H](C)N(Cc2ccccc2C(=O)O)C[C@@H]1C | -10.5 | · | 39.5 | · | · | · | ·
